Holding throughout (assay): NCI-60 one-dose screen, 48 h (100 = growth as untreated, 0 = no growth, -100 = all killed)
Conditions in all cases: 10 µM unless noted

The subject of assay [1] is NCI-H23 lung.
For assay [2], the system named is NCI-H226 lung.
In assay [3] the test system is NCI-H322M lung.
The test system of assay [4] is HOP-62 NSCLC.
For assay [5], the system named is NCI-H460 lung.
The subject of assay [6] is HOP-92 NSCLC.
Assay [7] deals with NCI-H522 lung.
In assay [8] the test system is A549/ATCC NSCLC.
In assay [9] the test system is 786-0 renal.
The test system of assay [10] is COLO 205 colon.
For assay [11], the system named is DU-145 prostate.
The subject of assay [12] is K-562 leukemia.
The subject of assay [13] is MALME-3M melanoma.
In assay [14] the test system is MDA-MB-231 breast.
For assay [15], the system named is RXF 393 renal.
For assay [16], the system named is SF-268 CNS.
The test system of assay [17] is SF-295 CNS.
In assay [18] the test system is SF-539 CNS.
The test system of assay [19] is UACC-257 melanoma.
In assay [20] the test system is M14 melanoma.

Structures are written as SMILES. Where “and” joins values, the source holds several entries; their conditions need not be identical. Equal entries are not always repeated. About 83,000 compounds went through this panel and 20% of them were active in at least one assay; those are over-represented in the sample as a whole.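 Each cell line was grown in a 96-well plate and treated with one concentration of compound for 48 hours. Values below 10 were considered active.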 A number with no mark means an inactive call. Calls of active or inactive are those of the source.

For `COc1cc(-c2nc(-c3ccccc3)[nH]c2-c2ccnc(NCCCNS(=O)(=O)c3ccc(C(F)(F)F)cc3)n2)ccc1Cl`, the growth in [1] was 30.8% and 57%; in [2], 36.2% and 51.7%; in assay [3] it was 82.2% and 76.4%; in assay [4] it was 88.3% and 55.4%; in assay [5], 14.3% and 26.7%; in assay [6], 41.3% and 49.4%. Further, the growth in assay [7] is 60.6% and 26.8%; in assay [8], 31% and 29.3%; in [9] it was 33.3% and 35.6%; in assay [10] it was 48.8% and 11.1%; in assay [11], 52.6% and 59.5%; in [12], 18% and 23.5%. Also, the growth was 102% and 62.4% in [13]; 57% and 55.8% in assay [14]; 18.5% and 16.3% in assay [15]; 37.9% and 49% in assay [16]; 13.4% and 22.6% in assay [17]; 65.6% and 55.5% in [18]. The growth in assay [19] was 64.2% and 51.2%; in assay [20] it was 18.7%.

Turning to `COc1cccc(N2CCN(C3=C(Cl)C(=O)c4ncccc4C3=O)CC2)c1`, the growth in assay [1] is 60.3%; in assay [2], 94.7%; in [3], 95.4%; in assay [4], 83.5%; in [5], 63%; in assay [6], 135%. Moreover, the growth in [8] is 97.2%; in assay [9], 114%; in [10] it was 91.9%; in [11], 59.2%; in assay [12], 7.16% (active); in [13], 61.6%. For the same molecule, the growth in assay [14] is 85.1%; in [15], 64.5%; in assay [16], 84.1%; in assay [17], 110%; in assay [18] it was 93.8%; in assay [19] it was 70.2%. Besides, the growth in [20] was 81.7%.

Take `COc1ccc2c(c1)c(-c1nn3cc(-c4ccncc4)nc3s1)cn2C`: the growth in assay [1] was 88.7%; in [2], 88.6%; in [3], 85.4%; in assay [4] it was 67%; in assay [5] it was 53.1%; in assay [6] it was 11.6%. The growth in assay [8] is 98.7%; in [9], 93%; in assay [10], 81.5%; in assay [11] it was 93.9%; in assay [12], 28.4%; in assay [13], 89.9%. Moreover, the growth in assay [14] was 77%; in [15], 83.2%; in [16] it was 79%; in [17], 75.3%; in [18] it was 84%; in [19], 116%. Moreover, in assay [20], the growth was 107%.

Turning to `N#Cc1cnc2ccc(-c3cnc4n[nH]nc4c3)cc2c1N1CCc2cc(F)c(Cl)cc21`, the growth is 14.4% in assay [1]; 11.7% in assay [2]; 11.1% in assay [3]; 11.8% in assay [4]; 17.5% in assay [5]; 4.22% (active) in assay [6]. Besides, the growth in [8] was 11.2%; in assay [9], 16.7%; in [10], 37.8%; in [11], 14.6%; in [12], 28.1%; in assay [13], 1.37% (active). Further, the growth in assay [14] was 21.2%; in [15], -22.2% (active); in assay [16], 16.7%; in [17], 2.19% (active); in assay [18], 2.37% (active); in [19], 23.9%. Moreover, in [20], the growth was 21.2%.

Consider `CCS(=O)(=O)Nc1ccc(C(=O)CC2(O)C(=O)Nc3ccccc32)cc1` (stereo not drawn), for which the growth is 92.5% in assay [1]; 91.5% in assay [2]; 98.4% in assay [3]; 94.6% in assay [4]; 105% in assay [5]; 38.2% in assay [6]. Moreover, the growth in [7] was 105%; in [8], 107%; in [9], 108%; in assay [11] it was 109%; in assay [12], 93.5%; in assay [13], 90.1%. Also, the growth in assay [14] was 99.6%; in assay [15], 115%; in [16], 97.3%; in assay [17], 102%; in assay [18], 96.1%; in assay [19] it was 103%. Further, the growth in assay [20] was 105%.

For `NCCNC(=O)c1cccc(COc2ccccc2NC(=O)c2cc(Br)c(Br)[nH]2)c1`, the growth was 84.1% in assay [1]; 95.4% in assay [2]; 99.7% in assay [3]; 105% in [4]; 99.4% in [5]; 107% in assay [6]. The growth in [7] was 93.2%; in assay [8] it was 96.7%; in assay [9], 78.9%; in assay [11], 96.3%; in assay [12] it was -16.3% (active); in assay [13], 98.9%. Also, the growth in assay [14] is 91.4%; in assay [15], 93.4%; in [16], 61.9%; in assay [17], 88.3%; in assay [18], 96.2%; in assay [19], 116%. The growth in [20] is 102%.

As to `CCOc1cccc(/C(N)=N/C(N)=N/c2nc3ccccc3s2)c1`, the growth in [1] was 66.4%; in [2] it was 78.6%; in assay [3], 91%; in assay [4], -38.7% (active); in [5], 70.4%; in assay [6] it was 105%. The growth in assay [7] was 94.3%; in [8], -20% (active); in assay [9], 105%; in assay [11], 83.4%; in assay [12], 77.3%; in [13], 115%. Also, the growth in assay [14] is 74.3%; in [15] it was 110%; in assay [16] it was 86.5%; in assay [17], 37.7%; in assay [18], 104%; in assay [19] it was 113%. Further, the growth in assay [20] was 93.2%.

`O=C(CSc1nc2ccccc2c(=O)n1-c1ccccc1)N/N=C/c1ccc(Oc2ccc(Cl)cc2)cc1`: the growth was 39.1% in assay [1]; 72.1% in assay [2]; 84.5% in [3]; 59.1% in assay [4]; 32.1% in assay [5]; 66.7% in [6]. In addition, the growth in assay [7] was 49.6%; in assay [8], 41.7%; in [9] it was 53.2%; in [11], 38.4%; in assay [12], 61.2%; in assay [13] it was 51.3%. Further, the growth is 49.2% in [14]; 42% in assay [15]; 87.1% in assay [16]; 83.8% in assay [17]; 68.5% in [18]; 96.9% in [19]. The growth in [20] is 48.8%.

These data come from PubChem BioAssay (NCI).
